# Sampled rows, rich in hits. Any-hit rate of the full collection: about 1.8%.
# MRP resist rev = reverses drug resistance mediated by MRP; differential viability (reversal), % at 10 µM; H69AR cells + 2 uM doxorubicin, CellTiter-Glo, 72 h; actives 0.04% (n = 85,000);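 active = viability drop by adding the cancer drug above about 55%, with treated viability meeting a 40% cutoff, limit read from the data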;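 note: viability without doxorubicin minus viability with 2 µM doxorubicin for each compound; larger differential means the compound sensitizes cells more to doxorubicin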
# GALR2 blocker = blocks the human galanin receptor 2. O43603. GALR2-expressing cells, antagonist mode. inhibition, % at 4 µM. actives 0.39% (n = 140,000). AID 828;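 note: cells stimulated with galanin 1-16 at roughly its EC80; 0% = agonist challenge control and 100% = basal control without agonist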
# Target sequence (O43603 whole entry, looked up): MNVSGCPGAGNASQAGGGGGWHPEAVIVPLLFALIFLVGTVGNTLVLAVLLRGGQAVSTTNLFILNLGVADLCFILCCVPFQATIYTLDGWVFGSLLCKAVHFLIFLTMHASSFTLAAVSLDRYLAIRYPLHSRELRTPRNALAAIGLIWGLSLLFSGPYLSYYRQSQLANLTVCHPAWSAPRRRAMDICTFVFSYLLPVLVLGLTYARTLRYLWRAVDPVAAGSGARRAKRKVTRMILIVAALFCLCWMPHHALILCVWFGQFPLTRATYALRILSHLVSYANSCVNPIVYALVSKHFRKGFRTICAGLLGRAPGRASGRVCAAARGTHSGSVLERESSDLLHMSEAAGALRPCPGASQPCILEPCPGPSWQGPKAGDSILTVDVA
# MRP1 act = MRP-1 activation | H69AR cells + doxorubicin, viability rescue, CellTiter-Glo | viability increase, % at 10 µM | actives 0.61% (n = 140,000);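 active = viability gain under doxorubicin at or above a set limit, the compound median plus 3 SD, cut at about 4.7% in these data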;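 note: MRP-1 overexpressing cells given doxorubicin 25 µM after compound pretreatment; 18-22 h compound pretreatment then 72 h with doxorubicin before readout; 0% = doxorubicin-only wells and 100% = vehicle-treated cells without doxorubicin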
# GALR2 agonist = agonists of human galanin receptor 2 (GALR2); GALR2-expressing cells, agonist activation read-out; AID 803; actives 0.48% (n = 140,000); activation, % (test concentration not listed); O43603; in the data active = activation above about 5%, passing the limit was not always enough;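 note: 0% = vehicle buffer wells and 100% = reference agonist at full effect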
# S1P2 agonist = agonists of human S1P2 receptor; O95136; S1P2-expressing cell line, agonist reporter read-out; activation, % at 4.5 µM; actives 0.46% (n = 97,000); AID 729; in the data active = activation above about 16%;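 note: 0% = vehicle low control and 100% = maximal reference agonist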
# Target sequence (O95136 whole entry, looked up): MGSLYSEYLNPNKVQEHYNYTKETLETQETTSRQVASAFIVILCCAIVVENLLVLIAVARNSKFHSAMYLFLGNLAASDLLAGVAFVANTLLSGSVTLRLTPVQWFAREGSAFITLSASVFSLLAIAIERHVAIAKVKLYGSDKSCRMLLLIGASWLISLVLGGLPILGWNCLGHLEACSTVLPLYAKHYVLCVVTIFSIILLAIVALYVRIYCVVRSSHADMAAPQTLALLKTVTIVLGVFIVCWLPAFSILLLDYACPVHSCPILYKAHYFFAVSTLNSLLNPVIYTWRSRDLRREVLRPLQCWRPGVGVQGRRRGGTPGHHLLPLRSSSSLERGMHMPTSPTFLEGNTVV
# S1P2 antag = blocks the human S1P2 receptor; O95136; cell-based S1P2 antagonist assay, inhibition at 5 uM; inhibition, % at 5 µM; actives 0.21% (n = 97,000); in the data active = inhibition above about 45%;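 note: CRE beta-lactamase reporter cells expressing human S1P2 stimulated with S1P; 0% = agonist at EC80 alone and 100% = agonist plus reference antagonist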
# GALR2 ag confirm = confirmation of human galanin receptor 2 (GALR2) agonists; shares compounds with GALR2 agonist; GALR2-expressing cells, agonist activation; activation, % at 5.6 µM; actives 10% (n = 460); in the data active = activation above about 8.4%;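 note: 0% = buffer-only vehicle wells and 100% = full reference agonist response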
# BLA act counter = activates beta-lactamase reporter in GALR2 agonist counterscreen; shares compounds with GALR2 agonist; CHO NFAT-bla reporter, beta-lactamase FRET activation; activation, % at 5.6 µM; actives 10% (n = 460);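 active = activation above the screen-wide mean activation plus 3 SD, cut at about 8% in these data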;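 note: 0% = DMSO with PBS wells and 100% = thapsigargin positive control wells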
# GALR2 ant conf = confirmation of human galanin receptor 2 (GALR2) antagonists; shares compounds with GALR2 blocker; actives 60% (n = 480); GALR2-expressing cells, antagonist mode, inhibition; inhibition, % at 4 µM; AID 866;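 note: cells stimulated with galanin at about its EC80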
# BLA inh counter = inhibits beta-lactamase reporter in GALR2 antagonist counterscreen | shares compounds with GALR2 blocker | CHO NFAT-BLA reporter, beta-lactamase FRET, thapsigargin-stimulated | inhibition, % at 4.2 µM | actives 36% (n = 480) | AID 867;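 active = inhibition above the mean inhibition across tested compounds plus 3 SD, cut at about 27% in these data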;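 note: 0% = 500 nM thapsigargin stimulated wells and 100% = unstimulated BSA only wells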
# * = called active by the depositor; nt = no result given. Cut-off read from the data, not from the text of the source, unless noted: active = inhibition above about 27%; inactive = the rest.
SMILES,MRP resist rev,GALR2 blocker,MRP1 act,GALR2 agonist,S1P2 agonist,S1P2 antag,GALR2 ag confirm,BLA act counter,others
COc1ccccc1NC(=O)c1cc2ccc(O)cc2o/c1=N\O,-15,0,-2,1,-2,-2,nt,nt,
CCNC(=S)N(Cc1ccc2c(c1)OCO2)C1CC(=O)N(c2ccc(F)cc2)C1=O (stereo not given),nt,1,-4,11,-7,-2,-1,-2,
CCc1ccc(-c2cc(C(F)(F)F)n3nc(C(=O)Nc4c(C)nn(Cc5ccc(F)cc5)c4C)cc3n2)s1,nt,-14,0,13*,7,-35,2,2,
CC1=C(C(=O)Nc2ccccc2)C(c2ccccc2)N2C(=O)CSC2=N1 (stereo not given),-1,17,-1,-1,-9,8,nt,nt,
Cc1cc(Nc2cccc(Cl)c2)nc(NCc2ccccc2)n1,nt,31*,-5,0,nt,nt,nt,nt,GALR2 ant conf=51*;BLA inh counter=25
COc1cc(/C=C(/C(=O)c2cccs2)c2nc3ccccc3[nH]2)cc(OC)c1O,0,32*,-5,-3,-9,44,nt,nt,GALR2 ant conf=31*;BLA inh counter=34*
Cc1ccc(N2CCN(S(=O)(=O)N3CCCCCC3)CC2)cc1Cl,nt,-3,0,-2,-3,-19,nt,nt,
Cc1csc(NC(=O)CSc2nnc(-c3cc(C)on3)o2)n1,nt,5,1,-1,nt,nt,nt,nt,
Cc1ccccc1NC(=O)CSC(N)=O,-22,-3,-1,-2,-7,21,nt,nt,
Cc1ccc(-n2c(SCC(=O)NCc3ccco3)nc3c(sc4ccccc43)c2=O)cc1,nt,6,-2,0,nt,nt,nt,nt,
O=C(Nc1ccccc1)Nc1cc(Cl)cc(Cl)c1,-1,21,-3,-2,-4,-17,nt,nt,
Cc1ccc(-c2nnn(CC(=O)N3CCCc4ccccc43)n2)cc1,3,-6,-2,-2,-6,9,nt,nt,
CCCCNC(=S)Nc1ccccc1F,nt,5,-4,0,-8,3,nt,nt,
CC(C)(C)c1ccc(S(=O)(=O)Nc2cccnc2)cc1,19,8,-2,-2,-6,23,nt,nt,
CC(=O)Nc1c(S(=O)(=O)c2ccccc2)c2nc3ccccc3nc2n1Cc1ccccc1,nt,-7,1,10,4,4,1,6,
Cc1nc(-n2[nH]c3c(c2=O)CCCC3)[nH]c(=O)c1Cc1ccccc1,nt,-1,-6,9,-5,13,5,29*,
CC(=O)c1ccc(OCCCC(=O)OCC(=O)N2CCN(c3ccccc3)CC2)cc1,2,13,-2,68*,-7,-4,-1,-2,
CCN(CC)c1ccc2cc(-c3nc4ccccc4n3C)c(=O)oc2c1,-9,43*,-1,10,3,69*,4,4,
CCOC(=O)c1c(C)[nH]c(C(=O)OCC(=O)NC2CCS(=O)(=O)C2)c1C (stereo not given),-11,10,-3,-3,-7,-3,nt,nt,
CC(=O)Nc1ccc(Nc2ncnc3c2cnn3-c2ccc(C)cc2C)cc1,-12,-5,-1,76*,-7,-1,-1,-2,
CCCS(=O)(=O)c1snnc1C,11,-15,-1,14*,-4,-5,-1,0,
C#CC(=O)N(c1cc(OC)ccc1OC)C(C(=O)NC1CCCC1)c1cccs1 (stereo not given),nt,16,-5,0,-4,39,nt,nt,
CCN(C(=O)C1CCN(S(=O)(=O)c2ccc3c(c2)oc(=O)n3C)CC1)c1cccc(C)c1,-6,11,-2,-1,-3,-1,nt,nt,
CCC1(C)Cc2c(sc3nnn(CC(=O)Nc4ccc(C)cc4)c(=O)c23)CO1 (stereo not given),nt,11,9.7*,1,-8,-15,nt,nt,
CC[N+](CC)(CC)C/C(N)=N/O,7,-3,0,-2,-6,10,nt,nt,
SMILES,MRP resist rev,GALR2 blocker,MRP1 act,GALR2 agonist,S1P2 agonist,S1P2 antag,GALR2 ag confirm,BLA act counter,others
CCc1ccc(NC(=O)N(Cc2cccnc2)Cc2ccco2)cc1,4,1,-1,-2,-5,1,nt,nt,
CC(=O)Nc1nc2n(n1)C(c1ccc(F)cc1)C=C(c1ccccc1)N2 (stereo not given),-16,31*,-5,-2,-9,56*,nt,nt,GALR2 ant conf=28*;BLA inh counter=45*
Cc1ccc(S(=O)(=O)c2cc3c(=O)n4cc(C)ccc4nc3n(CC3CCCO3)c2=N)cc1 (stereo not given),-39,nt,nt,nt,nt,nt,nt,nt,
N=c1c(S(=O)(=O)c2ccccc2)cc2c(=O)n3ccccc3nc2n1CC1CCCO1 (stereo not given),25,0,-1,9,10,-25,2,3,
Cc1ccc2nsnc2c1NC(=O)c1ccc(-c2cc(Cl)ccc2Cl)o1,nt,38*,-3,10,4,28,11*,3,GALR2 ant conf=23;BLA inh counter=21
CCn1cc(C(=O)NCc2ccc(C)o2)c2cc(OC)c(OC)cc2c1=O,-1,-9,-5,0,17*,-22,nt,nt,
CSc1nnc2c3cc(C)ccc3n(Cc3ccccc3)c2n1,-12,8,-2,10*,nt,nt,7,3,
COc1ccc(-c2cc(C(=O)Nc3c(C)nn(Cc4ccccc4Cl)c3C)no2)cc1OC,-8,12,-3,-2,-9,20,nt,nt,
O=C(C1=NN(c2ccccc2)C2C(=O)N(c3ccccc3Cl)C(=O)C12)c1ccccc1 (stereo not given),nt,29*,4,-1,nt,nt,nt,nt,GALR2 ant conf=25;BLA inh counter=42*
CC1(C)CC(=O)C2=C(C1)N(CCN1CCOCC1)C1=C(C(=O)CC(C)(C)C1)C2c1cccc(Cl)c1,26,0,-5,9,6,-8,2,3,
CCOC(=O)c1[nH]c2ccc(Cl)cc2c1NC(=O)/C=C/c1ccc2c(c1)OCO2,nt,-5,-3,14*,nt,nt,8.5*,2,
O=C(NCc1ccccc1)C(c1ccc(O)cc1)N(C(=O)Cn1nnc(-c2cccs2)n1)c1ccc2c(c1)OCCO2 (stereo not given),-8,-10,5.8*,0,-4,-18,nt,nt,
Cc1ccc2c(c1C)NC(C)CC2C (stereo not given),-6,-2,-3,-3,-1,-16,nt,nt,
CN1C(=O)N(c2ccccc2)C(Nc2nncs2)C1(C)C (stereo not given),3,-7,0,1,-7,25,nt,nt,
O=C(NC(Nc1nc2ccc([N+](=O)[O-])cc2s1)(C(F)(F)F)C(F)(F)F)c1ccccc1Cl,nt,96*,-6,-2,nt,nt,nt,nt,GALR2 ant conf=94*;BLA inh counter=91*
CCOC(=O)/C(=C\Nc1ccccc1C(F)(F)F)Sc1ncc(C(F)(F)F)cc1Cl,4,-8,-2,10,-3,-11,-1,-3,
C=CCSc1nc(-c2ccccc2)c(C#N)c(=O)[nH]1,13,1,1,0,-4,-6,nt,nt,
COc1ccc(CC(=O)Nc2cccc(S(=O)(=O)N3CCCCCC3)c2)cc1OC,nt,28*,0,-1,nt,nt,nt,nt,GALR2 ant conf=16;BLA inh counter=9
Cc1nc([N+](=O)[O-])c(Sc2nc3ccccc3n2C)n1Cc1ccccc1,nt,31*,-5,0,nt,nt,nt,nt,GALR2 ant conf=23;BLA inh counter=6
CCOC(=O)NCc1ccc(S(=O)(=O)Nc2c(C)cccc2C)cc1,16,-2,-1,0,-9,-17,nt,nt,

# Screens from PubChem.
